p53ts 32C tox = p53ts cell cytotoxicity, permissive temperature; H1299-p53A138V at 32C, ATP luminescence viability, 24 h; Potency, µM (highest dose often 46.1 µM), for inactives: top-dose activity change, negative = cytotoxicity, usual class: cytotoxic; 130,000 compounds, 0.93% hits;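 further: 0% = DMSO and -100% = full killing by reference compound; nearly all actives have a fitted effect of over 55% in size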
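H1299-p53 A138V cells (temperature-sensitive p53) exposed 24 h to up to 46 uM compound at 32C, where p53 is wild-type in conformation. Viability read as ATP luminescence and normalised to DMSO and 100 uM tamoxifen. AC50 fitted with the Hill equation.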
HPGD inh = blocks human HPGD enzyme activity; AID 894; Potency, µM, inactives show top-dose activity change, negative = inhibition, hits mostly inhibitors; P15428; 150,000 compounds, 4.3% hits; purified HPGD, NADH fluorescence kinetic, PGE2 substrate; active means well fitted inhibition curve with a large enough effect, not every such curve was filed as active; inconclusive means small, poorly fitted or top-dose-only effect, or another doubt; inactive means no such curve, though single readings can be large or run the other way
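NADH formation kinetics: reaction with 30 uM PGE2 and 1 mM NAD+ (final), 20 nM enzyme, Tris-HCl pH 8 with Tween 20, after 15 min compound preincubation at room temperature. Fluorescence change, last versus first of five reads.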
12-hLO inh = inhibitors of human 12-lipoxygenase (ALOX12). AID 1452. 150,000 compounds, 0.12% hits. P18054. Potency, µM (titrated, usually from 57.1 µM), for inactives: at the highest dose activity change, negative = inhibition, usual class: inhibitors. purified 12-hLO, xylenol orange hydroperoxide absorbance; further: nearly all actives have a fitted effect of over 55% in size
Target sequence (P18054 whole entry, looked up): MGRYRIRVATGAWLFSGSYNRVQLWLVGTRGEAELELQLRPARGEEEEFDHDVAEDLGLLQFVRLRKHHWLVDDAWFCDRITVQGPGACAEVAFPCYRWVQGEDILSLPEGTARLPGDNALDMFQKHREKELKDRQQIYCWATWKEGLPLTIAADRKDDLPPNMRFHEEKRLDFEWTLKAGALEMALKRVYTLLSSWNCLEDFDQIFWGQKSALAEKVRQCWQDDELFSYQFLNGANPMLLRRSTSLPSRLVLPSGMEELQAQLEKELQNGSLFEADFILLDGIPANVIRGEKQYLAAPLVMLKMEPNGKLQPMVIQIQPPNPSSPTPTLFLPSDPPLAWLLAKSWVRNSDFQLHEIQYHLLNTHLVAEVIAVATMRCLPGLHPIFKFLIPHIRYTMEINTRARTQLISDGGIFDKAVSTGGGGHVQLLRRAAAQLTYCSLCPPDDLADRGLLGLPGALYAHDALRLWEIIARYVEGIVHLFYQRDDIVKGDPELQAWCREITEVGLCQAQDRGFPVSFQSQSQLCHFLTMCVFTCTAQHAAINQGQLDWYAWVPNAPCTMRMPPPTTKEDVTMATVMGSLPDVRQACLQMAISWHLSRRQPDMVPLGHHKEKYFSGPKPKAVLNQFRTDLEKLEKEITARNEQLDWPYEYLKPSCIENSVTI
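Lipoxygenase turnover measured by absorbance at 573 and 405 nm after Fe-XO development. Human 12hLO 150 nM, arachidonate 40 uM, pH 7.0 Hepes buffer with detergent; 15 min compound preincubation, 30 min reaction.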
p53ts 39C kill = p53ts cell cytotoxicity, nonpermissive temperature | H1299-p53A138V viability at 39C, ATP luminescence, 24 h | 130,000 compounds, 1.5% hits | Potency, µM (titrated, usually from 46.1 µM), for inactives: top-dose activity change, negative = cell killing, actives largely listed as cytotoxic; further: nearly all actives have a fitted effect of over 55% in size
Starred values were filed as active, the others as inactive; ? = inconclusive; . = no result given; ! = a repeat was not active; [ ] = remark or other dose. Compounds with a hit are over-represented: about 4.4% of the library has one in this group of screens. Unless noted, the call rests on the fitted dose curve; in most records, active means well fitted curve in the direction sought with a large enough effect; inconclusive means small, poorly fitted or top-dose-only effect, or another doubt; inactive means no such curve, though single readings can be large; an effect the other way counts as inactive or inconclusive. Unless noted, on the % scale 0 is the no-effect control and ±100 the full control effect; potency means the concentration at half of the fitted maximal effect.

SMILES	p53ts 32C tox	HPGD inh	12-hLO inh	p53ts 39C kill
Cc1cccc(NC(=O)CSc2nc3c(oc4ccccc43)c(=O)n2Cc2ccco2)c1	1%	.	.	?
COc1cccc2oc(SC)cc(=O)c12	.	-18%	3%[0.00818 µM]	.
COc1cc(O)c(C(=O)/C=C/c2ccc(OC)c(O)c2)c(OC)c1	10µM*	7.9µM*	-28%	63%
COc1ccccc1NC(=O)c1oc2ccccc2c1NC(=O)C1CCCCC1	3%	.	.	-20%
Cc1cccc(C)c1Nc1nnc(SCc2cc([N+](=O)[O-])cc3c2OCOC3)s1	.	11µM*	3%	.
COc1ccc(C2=NC(C)(C)N(CC(=O)Nc3cccc(C)c3)C2=O)cc1	-10%	.	.	-16%
Cc1ccc(CNc2cc(C)nc3nc(-c4cccc(C)c4)nn23)cc1	-3%	.	.	?
N#Cc1cc([N+](=O)[O-])c(-n2nnc3ccccc32)c([N+](=O)[O-])c1	.	28µM*	-10%	.
Clc1ccccc1-c1nn2c(-c3ccncc3)nnc2s1	2%	11µM*	2%	7%
O/N=C/c1ccc(OCc2ccccc2)c(Br)c1	.	-22%	-1%	.
CN(C)c1ccc(NC(=O)Cn2c(SCc3ccc(F)cc3)nc3cccnc32)cc1	1%	.	.	-27%
C=CCSc1nc2c(c(=O)[nH]c(=O)n2C)n1C(C)C	4%	18µM*	-5%	5%
COc1ccc(-c2cc(C(F)(F)F)nc(SCC(=O)NCC(C)C)n2)cc1OC	1%	.	.	-25%
CC1CCN(c2c(NCc3ccc(C(=O)N4CCc5ccccc54)cc3)c(=O)c2=O)CC1	.	18µM*	1%	.
S=C(NCc1ccco1)Nc1ccc(Cl)cc1	.	18µM*	-9%	.
COC(=O)c1ccc(NC(=O)c2cccc(OC)c2)cc1	13µM*	28µM*	-24%	?
Cc1nc(NCc2ccccc2)c2nc(-c3ccccc3)n(CCCN3CCOCC3)c2n1	8%	?	2%	17%
Cc1ccc(S(=O)(=O)N(C)CC(=O)OCC(=O)NC(c2ccccc2)c2ccccc2)cc1	.	-11%	-2%	.
Cc1ccc(-c2cc(-c3cccs3)[nH]n2)c(O)c1	.	-11%	-10%	.
O=S(=O)(NC1CCCCC1)c1ccc(-c2csnn2)s1	.	14µM*	-6%	.
[N-]=[N+]=Nc1nc2c(N)ncnc2n1C1OC(CO)C(O)C1O (stereo unspecified)	2µM*	-10%	11%	2.5µM*
CC(C)C(NC(=S)Nc1ccccc1)C(=O)O (stereo unspecified)	.	32µM*	5%	.
CCOc1cccc2sc(NC(=O)CS(=O)(=O)c3ccc(C)cc3)nc12	-3%	.	.	-10%
Cc1ccccc1C(=O)Nc1ccc(NC(=O)c2cccs2)cc1	-10%	.	.	-1%
CCn1cc(S(=O)(=O)c2ccc(C)cc2C)c(=O)c2cc(F)c(N3CCCCC3)cc21	5%	.	.	.
SMILES	p53ts 32C tox	HPGD inh	12-hLO inh	p53ts 39C kill
COc1cccc(C2=CC(c3ccccc3F)n3ncc(C(=O)Nc4ccc(C)cc4)c3N2)c1 (stereo unspecified)	20%	.	.	47%
CCOc1ccccc1CNC(=O)c1ccc2c(c1)sc1nc(-c3ccccc3)cn12	3%	.	.	4%
O=c1c(O)c(-c2cc(O)c(O)c(O)c2)oc2cc(O)cc(O)c12	-1%	7.9µM*	?	-9%
CCOC(=O)CSC(=S)NC(=O)c1ccc(OC)cc1	.	10µM*	-1%	.
O=C(N/N=C/c1ccc2c(c1)OCO2)c1cc(-c2ccccc2Cl)nc2ccccc12	.	?	-3%	.
Cc1ccc(C)c(N2CCN(C(=O)c3cn(CC(C)C)c(=O)c4c3c3ccccc3n4C)CC2)c1	10%	.	.	-12%
Cc1ccc(NC(=O)c2nc(S(C)(=O)=O)ncc2N(Cc2ccco2)Cc2ccco2)cc1	3%	.	.	23%
O=C(CSc1n[nH]c(-c2ccccc2Cl)n1)N1CCN(c2ccccc2)CC1	-4%	.	.	-11%
O=C1NC(=S)/C(=C\c2ccc(-c3ccccc3Cl)o2)S1	.	16µM*	-9%	.
COc1ccccc1NC(=O)N1CC(=O)Nc2sc3c(c2C1c1ccccc1)CCCC3 (stereo unspecified)	11%	.	.	-6%
Fc1cccc(C[n+]2csc3ccccc32)c1	.	4µM*	-21%	.
Cc1cc(/C=N/n2c(COc3ccccc3C)nc3ccccc3c2=O)c(O)c([N+](=O)[O-])c1	.	1µM*	?	?
Clc1ccc(-n2ncc3c(N4CCCC4)ncnc32)cc1	.	?	5%	.
CN(C)CCN(Cc1ccco1)C(=O)c1cc2c(s1)-c1ccccc1OC2	-9%	.	.	13µM*
CSc1ccc2c(c1)N(CC[C@H]1CCCCN1C)c1ccccc1S2	.	-3%	-2%[25.6 µM]	13µM*!
S=c1[nH]nc(-c2ccc(Cl)cc2)n1-c1ccc2c(c1)OCCO2	.	14µM*	-3%	.
Cc1ccccc1OCCCN1C(=O)C(=O)c2cccc(C)c21	-19%	?	?	-19%
COC(=O)c1sccc1NS(=O)(=O)c1ccc(OC)cc1	6%	20µM*	-4%	9%
COc1cccc(C(=O)NC2=NCCS2)c1	16µM*	-8%	-3%	?
O=C1/C(=C/c2cccs2)COc2ccccc21	?	25µM*	1%	-13%
CCN(CC(=O)NCc1ccccn1)S(=O)(=O)c1ccc(Cl)cc1	3%	22µM*	0%	7%
Cn1c(O)c(C2=c3ccccc3=NC2=O)[nH]c1=S	.	-14%	-2%	.
CN(C(=O)c1cnc(N2CCOCC2)c2ccccc12)c1ccccc1F	-2%	.	.	-32%
COCCNC(=O)C(=O)Nc1c2c(nn1-c1ccccc1)CS(=O)(=O)C2	-9%	.	.	9%
Cc1cc(NC(=O)c2cc(-c3ccc(F)cc3)on2)nn1Cc1ccc(Cl)cc1	-6%	.	.	?
SMILES	p53ts 32C tox	HPGD inh	12-hLO inh	p53ts 39C kill
CCOc1cc(C(=O)Nc2cc(C)on2)cc(OCC)c1OCC	6%	-9%	-2%	-5%
O=C(NC1CC1)C1CCCN1S(=O)(=O)c1ccc2ccccc2c1 (stereo unspecified)	7%	-8%	8%	21%
COc1cc2c(cc1OC)C1=C(C#N)CCC(=NC(=O)c3ccc(Cl)cc3)N1CC2	.	14µM*	5%	.
O=C(Nc1cc2c(cc1C(=O)c1ccccc1)OCCO2)c1ccc(Br)cc1	-6%	.	.	20µM*
O=C(OCC(=O)N1CCc2ccccc2C1)c1ccc(N2CCOCC2)c([N+](=O)[O-])c1	.	.	1%	.
CC1S/C(=N/N=C/c2cccs2)NC1=O (stereo unspecified)	.	.	0%	.
O=C1CCNc2cc3ccccc3cc21	?	?	?	16µM*
O=C1CC(c2ccc3c(c2)OCO3)c2cc(O)ccc2O1 (stereo unspecified)	.	40µM*	-5%[0.00818 µM]	.
Cc1coc2c1C(=O)C(=O)c1c-2ccc2c1CCCC2(C)C	?	16µM*	?	-11%
c1cc2c(cc1-c1cnc3n1CCC3)OCCO2	?	?	-2%	13µM*
COc1cc(-c2nnc(SCC(=O)N3c4ccccc4Sc4ccccc43)o2)cc(OC)c1OC	9%	-24%	6%	-10%

Screening data as filed in PubChem BioAssay.
